KDM4E inh: inhibitors of human JMJD2E histone demethylase. hit rate 1.6% among 230,000. Potency, µM (doses to about 57.1 µM), for the others: at the top dose activity change, negative = inhibition, most hits filed as inhibitors. JMJD2E catalytic domain, FDH-coupled NADH fluorescence (FDH is formaldehyde dehydrogenase); active = well fitted inhibition curve with a large enough effect, not every such curve was filed as active; inconclusive = small, poorly fitted or top-dose-only effect, or another doubt; inactive = no such curve, though single readings can be large or run the other way;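 also: potency is read from the fitted curve at half-maximal effect; 0% = wells with enzyme and -100% = buffer wells without enzyme; nearly all actives have a fitted effect of over 50% in size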
L3MBTL1 block: L3MBTL1 (human) inhibition; AlphaScreen L3MBTL1–H3K9me1 peptide binding; Potency, µM (titrated, usually from 57.1 µM), for inactives: at the highest dose activity, negative = inhibition, hits mostly inhibitors; hit rate 0.66% among 230,000; AID 485360; also: potency is read from the fitted curve at half-maximal effect; % is scaled to controls: 0 for no effect and ±100 for the full control effect; nearly all actives have a fitted effect of over 60% in size
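AlphaScreen assay: L3MBTL1 (50 nM final) was preincubated 30 min at room temperature with biotinylated H3(1-15)K9me1 peptide (75 nM final), then 30 min with library compounds; streptavidin donor and nickel chelate acceptor beads (10 ug/mL final) added, 30 min dark.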
BAZ2B block: inhibitors of human BAZ2B bromodomain | Q9UIF8 | AlphaScreen BAZ2B-H3K14Ac peptide displacement | Potency, µM (highest dose often 114 µM), for inactives: at the top dose activity change, negative = inhibition, hits mostly inhibitors | hit rate 4.4% among 360,000 | AID 504333; also: potency is read from the fitted curve at half-maximal effect; % is scaled to controls: 0 for no effect and ±100 for the full control effect; nearly all actives have a fitted effect of over 60% in size
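In this displacement format the biotinylated H3(5-23) peptide acetylated at Lys14 serves as ligand at 50 nM, with BAZ2B at 50 nM in PBS pH 7.4 containing 0.01% Tween-20. Donor and acceptor beads are 10 ug/mL final.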
JMJD2A Tudor: blocks the human JMJD2A Tudor domain | AlphaScreen JMJD2A-Tudor / H3K4me3 peptide binding | AID 504339 | hit rate 4.4% among 390,000 | Potency, µM (titrated, usually from 114 µM), for the others: at the highest dose activity change, negative = inhibition, usual class: inhibitors; also: potency is read from the fitted curve at half-maximal effect; % is scaled to controls: 0 for no effect and ±100 for the full control effect; nearly all actives have a fitted effect of over 50% in size
HP1b chromo inh: inhibitors of HP1-beta chromodomain binding to methylated histone tails; AlphaScreen HP1-beta / biotin-H3K9me3 peptide binding; hit rate 0.56% among 390,000; AID 540317; P83916; Potency, µM (top dose mostly 114 µM), inactives show at the highest dose activity change, negative = inhibition, usual class: inhibitors; also: potency is read from the fitted curve at half-maximal effect; nearly all actives have a fitted effect of over 70% in size
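HP1-beta protein (50 nM final) preincubated 30 min at room temperature with biotinylated H3(1-18)K9me3 peptide (50 nM) in PBS pH 7.4, 0.01% Tween-20, then compound added for 30 min. AlphaScreen streptavidin donor/nickel chelate acceptor beads (10 ug/mL final), 30 min dark, luminescence read.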
PI5P4K alpha inh: blocks human PI5P4K alpha kinase activity. P48426. PI5P4Kalpha enzyme, ADP-Glo luminescence, 60 min; active compounds read low. max response, %. hit rate 1.2% among 330,000; active = max response of -50% or lower; inconclusive = between -30% and -50%; inactive = -30% or higher; also: value at the top dose of about 77 µM; % is scaled to controls: 0 for no effect and ±100 for the full control effect
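Human PI5P4Kalpha with substrate in 0.038 M HEPES pH 7.4, 0.28 mM EGTA, 0.1% CHAPS, 5% DMSO; reaction started with 5 microM ATP (final), 60 min at room temperature. ADP formed read by ADP-Glo luminescence.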
An asterisk follows results filed as active; ? = inconclusive; nt = no result given; ! = repeats disagree; [ ] = another dose, or the depositor's remark. Most compounds without a hit are left out; they make up all but 5.7% or so of the library. Unless noted, calls follow the shape of the dose curve; as a rule, active = well fitted inhibition curve with a large enough effect; inconclusive = small, poorly fitted or top-dose-only effect; inactive = no such curve, though single readings can be large or run the other way.

SMILES	KDM4E inh	L3MBTL1 block	BAZ2B block	JMJD2A Tudor	HP1b chromo inh	PI5P4K alpha inh
Cc1ccc(/C=N\NC(=O)CCc2n[nH]c(=O)[nH]c2=O)o1	2.4%	nt	3.4%	15.8µM*	5.4%	-26.2
COc1ccc(N/C(=C2\CCCC2=O)C2CCCCC2)cc1	nt	nt	nt	56.2µM*	-11.1%	-0.5
CCOc1ccc(-c2cnc(NCc3cccc(Cl)c3)n2C)cc1	nt	nt	?	20µM*	?	nt
COCCCNC(=S)NNC(=S)Nc1ccc(F)cc1F	1.9%	nt	?	1.58µM*	-13.2%	nt
CC1=NN(c2nc3ccccc3[nH]2)C(=O)/C1=C/N(C)C	-15.4%	nt	22.4µM*	56.2µM*	48.4%	-22.6
COCCn1nnnc1CN1CCN(c2cccc(C(F)(F)F)c2)CC1	-9.1%	?	79.4µM*	-13.0%[11.4 µM]	6.8%	4.2
COc1ccc(N2CCN(C(c3cc(OC)ccc3OC)c3nnnn3CC3CCCO3)CC2)cc1 (configuration not stated)	-2.4%	-6.8%	50.1µM*	79.4µM*	-0.2%	8.8
Cc1[nH]c2ccccc2c1NC(=O)CN1CCN(c2cccc(C(F)(F)F)c2)CC1	?	nt	50.1µM*	?	-26.2%	-0.6
Cc1ccc(N=Nc2ccc(O)c(P(=O)(c3ccccc3)c3ccccc3)c2)cc1	?	-9.8%	?	11.2µM*	-19.0%	-4.6
CCOc1ccccc1NC(=O)CSc1ncc(S(=O)(=O)c2ccc(C)c(C)c2)c(N)n1	nt	nt	13.9%	-5.0%	21.5%	nt
Cc1ccc(/C=C/C(=O)c2ccccc(=O)c2O)c(C)c1	28.2µM*	-6.4%	50.1µM*	?	-38.6%	-4.2
O=c1c2c(-c3ccc(Cl)cc3)csc2ncn1/N=C/c1cccc([N+](=O)[O-])c1O	-15.0%	nt	50.1µM*	39.8µM*	-17.3%	-70.7*
Cc1ccsc1/C=N/N1CCN(C2c3ccccc3-c3ccccc32)CC1	-2.8%	-7.0%	?	?	-30.9%	10.0
CCC1=NNc2cccc3c(OC)ccc1c23	5.01µM*	nt	28.2µM*	nt	nt	nt
COc1cc2ccnc(C=O)c2cc1OC	nt	nt	nt	nt	nt	-19.0
Cc1cccc(-n2c(=O)c3c4c(sc3n3c(=S)[nH]nc23)CCC4)c1	-12.5%	nt	-30.3%	17.8µM*	27.7%	-17.1
CCOC(=O)Cn1c(=O)n(CC2CCCO2)c2nc(-c3cccc(C)c3)nc(C(N)=O)c21 (configuration not stated)	nt	nt	-13.6%	-1.3%	26.9%[57 µM]	nt
C=Cc1ccc(Cn2c(=O)n(-c3cccc(C)c3)c(=O)c3c2c2cc(C)ccc2n3C)cc1	nt	nt	-5.1%	-5.2%	54.4%	nt
O=C(O)CCN1C(=O)/C(=C\c2cccc(Oc3ccccc3)c2)SC1=S	nt	nt	50.1µM*	?	?	0.2
CC(=O)OCC(NC(=O)C(C)NC(=O)OC(C)(C)C)C1OC(n2cc(F)c(=O)[nH]c2=O)C(OC(C)=O)C1OC(C)=O (configuration not stated)	nt	nt	nt	-15.2%	21.2%	nt
Cc1cc(C)n2nc(SCC(=O)N/N=C/c3ccccn3)nc2n1	?	23.2%	-0.7%	8.91µM*	32.5%	-4.5
C[C@H]1CN([C@@H](C)CO)C(=O)Cc2cc(NS(=O)(=O)c3cccs3)ccc2O[C@H]1CN(C)S(=O)(=O)c1cn(C)cn1	nt	2.2%	nt	-13.6%	49.9%	1.7
CCOc1ccc(CN(C)CC(=O)Nc2cccc(S(=O)(=O)N(C)c3ccccc3)c2)cc1	?	-8.1%	nt	22.4µM*	?	28.4
Cc1c(C(=O)N2CCN(S(=O)(=O)c3cc(F)ccc3F)CC2)oc2ccccc12	nt	-4.1%	79.4µM*	-20.8%	9.6%	-1.3
COc1ccccc1OCC(=O)Nc1sc2c(c1C(N)=O)CCC2	nt	?	nt	?	10.7%	?
SMILES	KDM4E inh	L3MBTL1 block	BAZ2B block	JMJD2A Tudor	HP1b chromo inh	PI5P4K alpha inh
Cc1ccc(C(=O)Nc2nnc(CC(=O)N/N=C/c3ccc(O)c(O)c3)s2)cc1	nt	nt	79.4µM*	?	-24.0%	-57.9*
C=CCNc1nc(C(=O)OCC(=O)Nc2cccc(SC)c2)cs1	nt	-12.4%	79.4µM*	?	1.5%	-4.2
CCOC(=O)CNC(=O)C(=O)c1c(O)[nH]c2ccccc12	-7.3%	-3.7%	-4.1%	50.1µM*	5.7%	1.1
CCNc1nc(NCC)nc(C(=O)OCCO)n1	-4.4%	nt	25.1µM*	35.5µM*	41.8%	0.6
Cc1ccc2nc(N(CCCN(C)C)C(=O)c3ccc(Br)s3)sc2c1	?	nt	-33.0%	-17.6%	12.8%	5.4
O=C(OCc1cc(=O)n2nc(-c3cccs3)sc2n1)c1cccc(F)c1	nt	nt	?	?	70.7%	nt
CCOc1cc(CNC(=O)C2CCN(c3nc4ccccc4[nH]3)CC2)cc(OCC)c1OCC	nt	nt	3.0%	-11.7%	21.8%[57 µM]	nt
Oc1ccc(/C=N/n2c(C3CCCCC3)n[nH]c2=S)c(O)c1	nt	nt	-33.2%	14.1µM*	-10.3%	-24.3
Cc1ccc(O)c(/C=N/NC(=O)CN2CCCC2)c1	nt	?	50.1µM*	70.8µM*	54.7%	2.3
COc1ccc(C(=O)NC(=S)N2CCC(C)CC2)cc1Br	nt	nt	?	?	50.6%	-3.2
C/C=C(\C)CN1CCN(c2cccc(C)c2C)CC1	4.6%	6.5%	1.3%	-4.8%	29.2%	nt
O=C(Nc1ccccc1)c1cc(Cl)nc2ccccc12	2.8%	5.7%	-17.9%	-0.7%	44.1%	3.7
CC1(C)NC(=O)N(CCOCCOc2ccccc2-c2ccccc2)C1=O	9.6%	-6.2%	-22.3%	-6.2%	63.9%	5.5
CN(C)c1cc(-c2ccc(Cl)cc2Cl)oc(=O)c1Cl	8.5%	-14.0%	89.1µM*	-9.0%	17.5%	-1.3
COc1ccc(-c2nc(CSCC(=O)N3CCc4ccccc4C3)c(C)o2)cc1OC	?	-6.4%	-6.0%	?	11.3%	0.0
CCc1n[nH]c(=S)n1/N=C/C(C)=C\c1ccccc1	nt	-0.9%[2.29 µM]	56.2µM*	25.1µM*	14.3%	3.7
CCCN(C(=O)COC(=O)CSc1ccc([N+](=O)[O-])cc1)C1CCS(=O)(=O)C1 (configuration not stated)	nt	1.4%	-3.0%	56.2µM*	?	?

Screening data (PubChem)
